Measured values as given in PubChem BioAssay AID588342 (National Center for Advancing Translational Sciences (NCATS), 2011).
About 25,000 (6.9%) of roughly 360,000 compounds were called active. Roughly 9% stayed inconclusive and do not appear here. Only a selection was taken, and actives are over-represented in it overall. Unmarked numbers belong to inactive results. Calls come from the whole dose curve; as a rule, active = well fitted inhibition curve with a large enough effect; inconclusive = small, poorly fitted or top-dose-only effect; inactive = flat fitted curve, though single readings scatter.

target: Luciferin 4-monooxygenase (Photinus pyralis) (UniProt P08659); assay: qHTS profiling assay for firefly luciferase inhibitor/activator using purifed enzyme and Km concentrations of substrates (counterscreen for miR-21 project); settings: purified FLuc, luminescence inhibition; series mostly up to 57.5 µM; activity change, negative = inhibition: at the top concentration; note: nearly all actives have a fitted effect of over 55% in size;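 for activity change, negative = inhibition: plate controls were vehicle for no effect and reference inhibitor for full effect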
In short: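 Purified P. pyralis luciferase, 10 nM final, with Km-level 10 uM D-luciferin and 10 uM ATP in 50 mM Tris acetate pH 7.5, 10 mM Mg acetate, 0.01% Tween-20, 0.05% BSA; 6-point qHTS titration about 60 µM downward; luminescence read.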
Potency is the fitted concentration of half-maximal effect.

Chain of Luciferin 4-monooxygenase (Photinus pyralis) (P08659 whole entry, looked up): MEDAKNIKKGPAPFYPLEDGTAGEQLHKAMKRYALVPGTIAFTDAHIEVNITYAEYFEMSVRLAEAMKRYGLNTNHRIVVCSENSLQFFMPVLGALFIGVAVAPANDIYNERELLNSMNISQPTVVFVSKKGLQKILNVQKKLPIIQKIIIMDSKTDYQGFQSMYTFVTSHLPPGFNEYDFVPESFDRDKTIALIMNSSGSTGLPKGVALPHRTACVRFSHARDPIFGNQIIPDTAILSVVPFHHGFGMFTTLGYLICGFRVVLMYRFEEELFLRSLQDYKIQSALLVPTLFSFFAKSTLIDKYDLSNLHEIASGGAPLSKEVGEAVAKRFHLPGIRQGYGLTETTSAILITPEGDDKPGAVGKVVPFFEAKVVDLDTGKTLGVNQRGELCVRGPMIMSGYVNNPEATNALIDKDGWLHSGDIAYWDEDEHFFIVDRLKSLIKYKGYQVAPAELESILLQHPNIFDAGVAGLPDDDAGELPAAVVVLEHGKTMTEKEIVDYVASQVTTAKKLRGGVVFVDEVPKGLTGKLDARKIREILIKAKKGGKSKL

SMILES | activity change, negative = inhibition [%] | Potency
COc1ccccc1CNC(=O)c1ccc(CS(=O)c2ccccc2Cl)o1 (stereo unspecified) | 6.69 | 
O=C(c1ccc2c(c1)N(Cc1ccccc1F)C(=O)c1ccccc1S2(=O)=O)N1CCOCC1 | -3.29 | 
COc1cc(NC(=O)c2cc(C3CC3)nc3c2c(C)nn3-c2ccccc2)cc(OC)c1 | -10.6 | 
CN(CC(=O)Nc1ccc(Cl)cc1)C(=O)c1ccc(COc2ccccc2)cc1 | 7.64 | 
Cc1cccc(OCC(=O)NCC(=O)N/N=C/c2ccc(N(C)C)cc2)c1 | -2.61 | 
NC(=O)Cn1nc([N+](=O)[O-])nc1Oc1ccc(Br)cc1 | -0.728 | 
CCOc1ccc(C(=O)CCN2CCOCC2)cc1 | 1.6 | 
COc1cc2c(cc1OC)/C(=C/C(=O)c1ccc(NC(C)=O)cc1)NCC2 |  | 16.9 µM (active)
CSc1nc(=O)c2c(n1C)NC(=O)CC2c1ccccc1OC(C)C (stereo unspecified) | -0.768 | 
Cc1ccc2oc(=O)c3cnn(CC(=O)NCc4ccccc4Cl)c3c2c1 | 0.217 | 
Cc1ccc(S(=O)(=O)NC(=O)COc2ccccc2C)cc1 | -1.45 | 
CC1CCCC(NC(=O)c2cc(S(=O)(=O)N3CCCCC3)ccc2Cl)C1C (stereo unspecified) | 2.31 | 
CC(C)(C)C1CCc2c(sc(NC(=O)c3ccccc3F)c2C(=O)N2CCCCC2)C1 (stereo unspecified) | -0.0444 | 
Cc1ccccc1Nc1nc(N)nc(COC(=O)CCC(=O)c2ccc(F)cc2)n1 | 4.1 | 
COc1ccc(NS(=O)(=O)c2cc3c4c(c2)CC(=O)N4CCC3)cc1Cl | -10.1 | 
O=S(=O)(Nc1ccc2nc(-c3ccco3)[nH]c2c1)c1ccccc1 |  | 12 µM (active)
O=C(NNS(=O)(=O)c1ccc([N+](=O)[O-])cc1)C1CCCCC1 | 1.02 | 
COCCNC(=O)NC(=O)COC(=O)C1(c2ccc(Cl)cc2)CC1 | -1.43 | 
Cc1cc(/C=N/NC(=O)CC2(C)OCCO2)c(C)n1-c1ccc(Cl)c(Cl)c1 | -5.09 | 
O=C(Nc1ccccc1N1CCCC1)c1ccc2ccccc2c1 |  | 15.1 µM (active)
CC(=O)c1ccc(NC(=O)COc2ccccc2-c2nc(-c3ccccc3)no2)cc1 | 3.11 | 
O=C(c1ccc(F)cc1)n1c(=S)nc2ccccn21 |  | 0.269 µM (active)
COc1ccc(OC)c(-n2nnc3c(sc4nc(C)c(Br)c(C)c43)c2=O)c1 | -16.1 | 
COc1cc(NC(=O)CN2CCN(S(=O)(=O)c3ccc(Br)cc3)CC2)cc(OC)c1 | -0.515 | 
C[N+]1(CCNC(=O)/C=N/O)CCCCC1 | 1.69 | 
COc1ccc(CCN2C(=O)c3oc4cc(C)cc(C)c4c(=O)c3C2c2ccccc2F)cc1OC (stereo unspecified) | -13.9 | 

SMILES | activity change, negative = inhibition [%] | Potency
CC(NC(=O)C(=O)N/N=C/c1ccc(Cl)cc1)c1ccccc1 (stereo unspecified) | -1.64 | 
COC(=O)c1ccc(/C=C2/C(=O)Oc3ccccc32)cc1 |  | 2.69 µM (active)
COc1ccc(-c2nc3sc(CCNS(=O)(=O)c4ccc(F)c(C)c4)c(C)n3n2)cc1 | -19 | 
Cc1ccc(NC(=S)NCc2ccccc2Cl)c(C)c1 | -7.17 | 
Oc1c(C=Nc2cccc3nsnc23)ccc2ccccc12 |  | 1.69 µM (active)
CCN(CC)C(=O)CSc1nc2ccsc2c(=O)n1Cc1ccccc1Cl | -8.76 | 
COc1ccc(-c2nnc(SCC(=O)c3cccs3)o2)c(OC)c1 |  | 2.39 µM (active)
COc1ccc(Cl)cc1NC(=O)COc1ccc2c(c1)OCO2 | 1.56 | 
COC(=O)Cn1cnc2scc(-c3ccc(C)c(C)c3)c2c1=O | 6.57 | 
COc1ccccc1C(=O)Nc1ccc(OCc2nnc3c4ccccc4c(C)nn23)cc1 |  | 4.26 µM (active)
COc1ccc(C(=O)Nc2ccccc2C(=O)N/N=C/c2ccc(O)c(OC)c2)cc1 |  | 0.012 µM (active)
O=C(/C=C/c1cccc([N+](=O)[O-])c1)N1CCN(Cc2ccccc2)CC1 | -10.2 | 
O=C(C1Cc2ccccc2CN1C(=O)c1ccco1)N1CCN(c2ccccc2)CC1 (stereo unspecified) | 7.36 | 
O=C1CCN(C(=S)NCCc2ccccc2)CC1 | 0.463 | 
Cn1c(-c2ccc(F)cc2)cc2onc(-c3ccccc3Cl)c2c1=O |  | 2.13 µM (active)
CC1CCC(C(C)C)C(=O)/C1=C\c1ccc(NC(=O)CCC(=O)O)cc1 (stereo unspecified) |  | 16.9 µM (active)
CCOC(=O)C1=C(c2ccccc2)NC(=S)NC1c1ccc(Cl)cc1 (stereo unspecified) | 1.44 | 
O=C(COC(=O)CNC(=O)c1ccco1)Nc1ccc(F)cc1 | -0.0434 | 
Cc1cc(C)cc(NC(=O)CSc2nc(=O)n(CCN3CCOCC3)c3c2CCC3)c1 | -2.95 | 
CCn1c2ccccc2c2cc(NC(=O)COc3ccc(C)cc3C)ccc21 | -11.2 | 
C/C(=N/OC(=O)c1ccc(Br)cc1)c1ccc(C)cc1 |  | 6.75 µM (active)
CN(Cc1ccccc1)C(=O)c1cc2c(=O)n(C)c3ccccc3c2s1 | -13.9 | 
COc1cc(OC)cc(-c2nnc(N(C)C(=O)c3ccncc3)s2)c1 | -0.199 | 
CC(C)(C)C1C/C(=C/c2ccco2)C(=O)/C(=C/c2ccco2)C1 (stereo unspecified) | 8.48 | 
COC(=O)[C@H](Cc1ccccc1)NC(=O)Nc1ccc(OC)cc1 | -2.85 | 
CC(NC(=O)c1ccco1)C(=O)Nc1nc(-c2ccccn2)cs1 (stereo unspecified) | 1.86 | 

SMILES | activity change, negative = inhibition [%] | Potency
Cc1ccc(C(=O)Cn2cccn2)cc1 | 2.73 | 
CCOC(=O)C1CCCN(C(=O)/C=C/c2ccc(OC)cc2)C1 (stereo unspecified) | -18.1 | 
COc1ccccc1CNc1nc2ccc(Cl)cc2n2cnnc12 | 1.56 | 
C[C@H](NC(=O)NCCc1ccccc1)C(=O)O | -5.46 | 
CCOC(=O)CCNC(=O)N1CCCC(C(=O)c2ccccc2SC)C1 (stereo unspecified) | -2.33 | 
CCOC(=O)c1sc(/N=C/Nc2nc(C)c(C(=O)OCC)s2)nc1C | 4.82 | 
COc1ccc(-c2nc3ccccc3s2)cc1NC(=O)COc1ccccc1C | 0.496 | 
CCn1c(Cc2ccc(OC)cc2)nnc1SCC(=O)Nc1ccc(N2CCOCC2)cc1 |  | 23.9 µM (active)
COC(=O)CSc1nc2ccccc2c(=O)n1Cc1ccccc1 | 5.35 | 
N/C(=N\OC(=O)c1ccc([N+](=O)[O-])cc1)c1ccccn1 |  | 0.601 µM (active)
Cc1ccc(S(=O)(=O)NCCC(=O)Nc2cccc(S(N)(=O)=O)c2)cc1C | -0.0392 | 
O=C(Nc1cccc(Cl)c1)c1csnn1 | -14.4 | 
Cc1nnsc1C(=O)N/N=C/c1cccc(C(F)(F)F)c1 | -2.3 | 
O=C(NCc1ccccc1)c1cccc(NC(=O)N2CCSc3ncccc32)c1 | 2.63 | 
CCCc1cc(-c2n[nH]c(=S)n2CC)c2ccccc2n1 | -8.46 | 
Cc1nc(SCC(=O)Nc2ccc(C(=O)O)cc2)n[nH]1 | -0.704 | 
O=C(c1ccncc1)N1CCN(c2ccc3ccccc3n2)CC1 | 4.69 | 
Cc1ccc(S(=O)(=O)NCCC(=O)NC2CCN(Cc3ccccc3)CC2)cc1 | 4.15 | 
Cc1cccc(OCCSc2nc3ccc(NC(=O)COc4ccccc4C)cc3s2)c1 | -4.35 | 
COc1cc(C)c(Cl)cc1S(=O)(=O)n1ccnc1 | -8.56 | 
COc1ccc(-n2ccn(CC(=O)Nc3ccc(C)c(C)c3)c(=O)c2=O)cc1OC | -7.6 | 
CC(=O)N1c2ccc(S(=O)(=O)N3CCCCCC3)cc2CC1C(=O)NCc1ccccc1C (stereo unspecified) | -6.6 | 
Cc1cc(=O)n(CC(=O)Nc2cccc([N+](=O)[O-])c2)c(-n2nc(C)cc2C)n1 | 3.47 | 
CC(C)OCCCn1c(SCC(=O)c2ccccc2)nc2c(sc3ccccc32)c1=O | -0.642 | 
O=[N+]([O-])c1ccc(N/N=C2/CCCCC2c2ccccn2)c([N+](=O)[O-])c1 (stereo unspecified) | -12.6 | 
COc1ccc(-c2cc(NCc3ccc(F)cc3)n3cnnc3n2)cc1 | -7.12 | 

SMILES | activity change, negative = inhibition [%] | Potency
COc1ccc2c(-c3ccccc3)cc(SCC(=O)N(C)C3CCS(=O)(=O)C3)nc2c1 (stereo unspecified) | -10.2 | 
Cc1ccc(C(=O)Cn2cc([N+](=O)[O-])nc2C)cc1 | 1.35 | 
O=C(O)Cc1sc(-c2ccccc2)nc1-c1cccs1 |  | 23.9 µM (active)
CC(=O)Nc1ccc(/C=C/C(=O)c2ccccc2)cc1 |  | 1.35 µM (active)
O=C(/C=C/c1ccccc1)Nc1nnc(SCC(=O)c2ccc3ccccc3c2)s1 | -11.5 | 
O=C(NCc1ccccc1)c1onc(CSc2nc3ccccc3[nH]2)c1C(=O)NCc1ccccc1 | 2.2 | 
CCC(NC(=O)c1ccccc1NC(=O)c1ccccc1)C(=O)NNC(=O)CSc1nc2ccccc2o1 (stereo unspecified) | -17.4 | 
CCOc1ccc2nc(N(CCN(C)C)C(=O)c3ccc4ccccc4c3)sc2c1 | 0.783 | 
CC(=O)c1ccc2c(ccc3ccccc32)c1 |  | 21.3 µM (active)
CCOC(=O)c1cc2c(=O)n3ccccc3nc2n(CCCOC)c1=NC(=O)C(C)Oc1ccccc1 (stereo unspecified) | 1.01 | 
CCN(C(=O)CSc1nnc(C)n2c1cc1occc12)c1ccccc1 | -7.06 | 
COc1cccc(C(=O)n2ccc(-c3cccs3)n2)c1 |  | 3.38 µM (active)
O=c1[nH]nc(CSCc2ccccc2Cl)[nH]1 | 2.07 | 
CCOc1ccc(NC(=O)CN(C)C(=O)Cc2sc(C)nc2-c2ccc(F)cc2)cc1OCC | 1.86 | 
Cc1ccc(S(=O)(=O)N(C)C)cc1NC(=O)c1ccc(-n2cncn2)c([N+](=O)[O-])c1 | -3.04 | 
COc1ccc(N2CCN(Cc3nc4c(c(=O)[nH]c(=O)n4C)n3Cc3ccc(Cl)cc3)CC2)cc1 | -1.19 | 
Cc1ccc(C(=O)Nc2nc(N)n(-c3ccccc3)n2)cc1 |  | 23.9 µM (active)
CC(=O)Nc1ccc(NC(=S)NC(=O)/C=C/c2ccccc2)cc1 |  | inactive
CN(C)c1ccc(N/C=C/C(=O)C(F)(F)F)cc1 |  | 10.7 µM (active)
COc1ccc2c(c1OC)C(=O)OC2Nc1nc(-c2ccccc2)cs1 (stereo unspecified) | 0.505 | 
O=C(COC(=O)CCc1nc2ccccc2c(=O)[nH]1)Nc1ccc(N2CCOCC2)cc1 | 2.6 | 
Clc1ccc(-n2nnnc2-c2cnc(-c3ccccn3)nc2-c2cccs2)cc1 | -13.4 | 
Cc1ccc(CCNC(=O)c2nnc(Cc3cccc(F)c3)o2)cc1 | -1.77 | 
